The source made the active and inactive calls. No rule for the calls is given here.

For this assay, the system named is Aerobactin synthetase IucA (Klebsiella pneumoniae hvKP1). Kind of assay: IucA enzyme inhibition, primary screen, biochemical, Spectrum library (AID 1346200).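 Also: 100% = wells without compound and 0% = wells lacking enzyme.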 The following applies: malachite green pyrophosphate, A620, at 8 µM, stronger effect = lower value.
Turning to `Nc1c2c(nc3ccccc13)CCCC2O` (stereo not given), the activity remaining is 105% (inactive).

Take `OC[C@H]1O[C@@H](O[C@@H]2[C@@H](CO)O[C@](O)(CO)[C@H]2O)[C@H](O)[C@@H](O)[C@H]1O`: the activity remaining was 121% (inactive). For `NC[C@@H]1O[C@H](O[C@@H]2[C@@H](CO)OC(O[C@@H]3[C@@H](O)[C@H](N)C[C@H](N)[C@H]3O[C@H]3O[C@H](CO)[C@@H](O)[C@H](O)[C@H]3N)[C@@H]2O)[C@H](N)[C@@H](O)[C@@H]1O` (stereo not given in full), the activity remaining was 97.1% (inactive). On to `CC(=O)c1c(O)cc(O)cc1O`, for which the activity remaining was 94.3% (inactive). Next, `C[C@@H]1CC[C@H]2[C@@H](C)C(O)O[C@@H]3OC4(C)CC[C@@H]1[C@]32OO4` (stereo not given in full): 106% (inactive); `C/C=C/C(=O)N(CC)c1ccccc1C`: 112% (inactive); `CCC(=O)O[C@H]1CCC2C3CCc4cc(O)ccc4C3CC[C@@]21C` (stereo not given in full): 101% (inactive). `C[C@H](CCC(=O)O)[C@H]1CCC2C3C(CC[C@@]21C)[C@@]1(C)CC[C@@H](O)C[C@H]1C[C@@H]3O` (stereo not given in full): the activity remaining is 105% (inactive). On to `CN(N=O)C(=O)N[C@@H]1[C@@H](O)[C@H](O)[C@@H](CO)O[C@@H]1O`, for which the activity remaining is 112% (inactive).

On to `CC1(C)S[C@@H]2[C@H](NC(=O)[C@@H](N)c3ccc(O)cc3)C(=O)N2[C@H]1C(=O)O`, for which the activity remaining was 99.8% (inactive).

Turning to `COc1ccc(-c2coc3cc(O)ccc3c2=O)cc1`, the activity remaining was 109% (inactive).

For the molecule `OC[C@H]1O[C@@H](O[C@H]2[C@H](O)[C@@H](O)[C@@H](O)O[C@@H]2CO)[C@H](O)[C@@H](O)[C@@H]1O`, the activity remaining is 107% (inactive). For `CO/N=C1\CN(c2nc3c(cc2F)c(=O)c(C(=O)O)cn3C2CC2)CC1CN` (stereo not given), the activity remaining was 106% (inactive). Next, `NC(=O)c1cccnc1`: 109% (inactive).

As to `C=CCSCC=C`, the activity remaining was 109% (inactive).

Take `C=C1CCC2C(CC2(C)C)C(=C)CC/C1=N/O` (stereo not given): the activity remaining is 105% (inactive).

Regarding `CC1(C)CC[C@]2(C(=O)O)CC[C@]3(C)C(=CCC4[C@@]5(C)CC[C@H](O)[C@@](C)(CO)C5CC[C@]43C)C2C1` (stereo not given in full), the activity remaining is 97.3% (inactive). In the case of `OC(CCN1CCCC1)(c1ccccc1)C1CCCCC1` (stereo not given), the activity remaining is 99.4% (inactive).

For the molecule `CC1(C)C(=O)C=C[C@@]2(C)C1CC(=O)[C@]1(C)C2CC[C@@]2(C)[C@H](c3ccoc3)OC(=O)[C@H]3O[C@]321` (stereo not given in full), the activity remaining was 116% (inactive). To `C[C@H]1c2cccc(O)c2C(O)=C2C(=O)[C@]3(O)C(O)=C(C(N)=O)C(=O)[C@@H](N(C)C)[C@@H]3[C@@H](O)[C@@H]21` belongs 93.8% (inactive); to `OC[C@@H](O)[C@@H](O[C@@H]1O[C@H](CO)[C@@H](O)[C@H](O)[C@H]1O)[C@H](O)[C@@H](O)CO`, 96.4% (inactive); to `CC(=O)O[C@@H]1CC2C(C)(C)C(=O)[C@@H]3O[C@@H]3[C@]2(C)C2CC[C@]3(C)C(=CC(=O)O[C@H]3c3ccoc3)[C@@]21C` (stereo not given in full), 99.4% (inactive). Take `O=C(O)c1cc(=O)c2ccc(Cl)cc2[nH]1`: the activity remaining was 94.8% (inactive). Regarding `CCN(CC)CCCC(C)Nc1ccnc2cc(Cl)ccc12` (stereo not given), the activity remaining is 93% (inactive). As for `Cc1cc(O)cc(O)c1C(=O)O`, the activity remaining is 113% (inactive). In the case of `C[N+]1(CCCCC[N+]2(C)CCCC2)CCCC1`, the activity remaining is 89.1% (inactive). To `CC(=O)O[C@H]1CCC2(C)C3=C(CCC2C1(C)C)[C@]1(C)CCC(C(C)CCC=C(C)C)[C@@]1(C)CC3` (stereo not given in full) belongs 111% (inactive); to `O=C1C=C(O)c2ccccc2C1=O`, 123% (inactive); to `Nc1nc2ncc(CNc3ccc(C(=O)N[C@@H](CCC(=O)O)C(=O)O)cc3)nc2c(=O)[nH]1`, 91.3% (inactive). To `COC(=O)c1c(OC)cc2c(c1C)Oc1c(Cl)c(O)c(Cl)c(C)c1C(=O)O2` belongs 116% (inactive); to `NCCCC(=O)O`, 119% (inactive); to `Oc1cc(O)c2c(c1)O[C@H](c1ccc(O)c(O)c1)[C@@H](O)C2`, 93% (inactive). On to `O=C1c2cccc(O)c2C(=O)c2c(O)cccc21`, for which the activity remaining is 93.6% (inactive). For `C=CCCCCCCCCCCCC(O)CC(O)CO` (stereo not given) (tested in a mixture with another compound), the activity remaining is 85.4% (inactive). On to `COC1=CC(=O)C(C(=O)c2ccccc2)=CC1=O`, for which the activity remaining is 93.6% (inactive).

On to `O=C(O)c1cc(=O)c2ccccc2[nH]1`, for which the activity remaining was 113% (inactive).

With `C=CCCCCCCCCCCCc1ccco1`, the activity remaining was 99.3% (inactive). `CC(C[N+](C)(C)C)OC(N)=O` (stereo not given): the activity remaining is 116% (inactive). On to `NCC[C@@H](O)C(=O)N[C@@H]1C[C@H](N)[C@@H](O[C@H]2O[C@H](CN)[C@@H](O)[C@H](O)[C@H]2O)[C@H](O)[C@H]1O[C@H]1O[C@H](CO)[C@@H](O)[C@H](N)C1O` (stereo not given in full), for which the activity remaining is 113% (inactive). For `CC(=O)O[C@]1(C(C)=O)CCC2C3C=C(Cl)C4=CC(=O)[C@@H]5C[C@@H]5[C@]4(C)C3CC[C@@]21C` (stereo not given in full), the activity remaining is 101% (inactive).

The values are drawn from PubChem BioAssay.
